This is part of a sample that, as a whole, favours compounds with a hit. Of some 83,000 tested, about 20% had one in any assay.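 Activity criterion: percent growth below 10, measured after cells in 96-well plates were exposed to a single compound concentration for 48 hours.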 Values without a mark were called inactive. Activity calls are given as the source filed them.

We go through 14 compounds from PubChem BioAssay (NCI).

The test system of the test is HL-60(TB) leukemia. Nature of the test: NCI-60 one-dose screen, 48 h (100 = growth as untreated, 0 = no growth, -100 = all killed). As to conditions: 10 µM unless noted.
Take `O=C(NCCNc1cc(-c2cn(-c3ccccc3)nc2-c2cccc(O)c2)ccn1)Nc1ccc(Cl)c(C(F)(F)F)c1`: the growth is 84.2%.

Take `CNC(=O)c1cc(Oc2ccc3nc(NC(=O)c4ccc(CN5CCCN(C)CC5)c(C(F)(F)F)c4)sc3c2)ccn1`: the growth was -65.2% (active).

In the case of `N#CC1=C2NCCCNc3oc(nc3C#N)Cc3ccccc3CC(=N1)O2`, the growth is 62.9%.

Consider `O=C1/C(=C/c2ccc([N+](=O)[O-])cc2)SC(=Nc2ccccc2)N1Nc1ccccc1`, for which the growth was 25.8%.

Regarding `O=C(CSc1ccc(-c2nc3ccccc3[nH]2)cn1)N1CCN(c2ccccc2F)CC1`, the growth is 64.6%.

Regarding `CCOc1ccc(C(=O)Nc2ncc(Cc3ccc(F)cc3)s2)cc1`, the growth is 1.55% (active).

As to `CCNC(=O)Oc1ccc(/C(=C(/C)c2ccc(Cl)cc2)c2ccc(OCCN3CCCC3)cc2)cc1`, the growth is 56.2%.

Consider `COc1ccc(-n2c(SCc3n[nH]c(=S)o3)nc3ccc(Cl)cc3c2=O)cc1`, for which the growth is 109%.

Take `O=C(Nc1nonc1-c1ccccc1)c1ccc(C(F)(F)F)cc1`: the growth is 79.1%.

Take `COc1ccc(CC(C)=C(c2ccc(OCCN3CCCC3)cc2)c2ccc(OCCN3CCCC3)cc2)cc1`: the growth was -64.2% (active).

`C#Cc1nc(/C=C\CCCCCCC(=O)NO)cs1`: the growth was -53.8% (active).

For the compound `CC1(COc2ccc3ncc(C#Cc4cncc(C(=O)Nc5cc(C(C)(C)C)on5)c4)n3n2)COC1`, the growth is 23%.

As for `CCCSc1nc(Nc2ccc(/C(C)=N\NC(N)=S)cc2)c(C#N)c(-c2ccc(OC)cc2)n1`, the growth is 74%.

For `Cc1c(NC(=O)CSc2nc3sc4c(c3c(=O)n2-c2ccc(Cl)cc2)CCCC4)c(=O)n(-c2ccccc2)n1C`, the growth was 80%.
